Screening data deposited in PubChem BioAssay by several laboratories.
Only some compounds are listed: those with a hit (about 28% of all), similar ones and a draw of the others.
CYP2C19 act: activators of human cytochrome P450 2C19 | P33261 | activation factor at 5 µM | recombinant CYP2C19, luciferin-H EGE luminescence; hits give high values; 0 = fully inhibited enzyme, 1 = untreated enzyme | 96,000 tested, under 10 active;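 active = activation factor of at least 2 at 5 µM in the primary screen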
CYP2C19 inhib: human CYP2C19 inhibition; P33261; CYP2C19 Supersomes, luciferin-H EGE luminescence, 30 min; inhibition, % at 5 µM; actives 21% (n = 96,000);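 active = CYP2C19 inhibition above a set limit at 5 µM in the primary screen, cut at about 50% in these data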
PLK1 inh: PLK1 (human) kinase inhibition | actives 0.53% (n = 97,000) | recombinant PLK1 kinase, TR-FRET peptide phosphorylation | inhibition, % at 10 µM | P53350 | AID 619;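 active = inhibition of 50% or more in the single-concentration screen; inactive = inhibition below 50%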
CYP2C9 act: CYP2C9 (human) activation; P11712; recombinant CYP2C9, luciferin-H conversion, luminescence; hits give high values; factor 1 = untreated enzyme, 0 = blocked; activation factor at 5 µM; actives 1.4% (n = 96,000); AID 1024;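 active = activation factor of 2 or more for CYP2C9 at a 5 µM dose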
Target sequence (P11712 whole entry, looked up): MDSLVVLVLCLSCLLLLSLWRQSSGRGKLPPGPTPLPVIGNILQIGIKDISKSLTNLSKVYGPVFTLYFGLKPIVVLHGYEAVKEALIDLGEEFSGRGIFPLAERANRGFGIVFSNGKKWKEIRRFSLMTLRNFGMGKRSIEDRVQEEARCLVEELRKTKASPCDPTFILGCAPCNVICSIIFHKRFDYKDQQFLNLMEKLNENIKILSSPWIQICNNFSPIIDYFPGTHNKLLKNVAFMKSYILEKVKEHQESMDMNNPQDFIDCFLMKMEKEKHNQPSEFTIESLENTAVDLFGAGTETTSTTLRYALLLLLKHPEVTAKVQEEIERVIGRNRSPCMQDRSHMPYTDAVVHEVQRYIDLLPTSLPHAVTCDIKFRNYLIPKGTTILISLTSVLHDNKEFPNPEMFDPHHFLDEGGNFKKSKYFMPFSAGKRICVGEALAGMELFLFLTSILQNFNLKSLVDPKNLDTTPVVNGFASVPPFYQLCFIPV
Plk1 PBD FP: blocks phosphopeptide binding to human Plk1 polo box domain; P53350; Plk1 PBD phosphopeptide binding, fluorescence polarization; inhibition, %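 (tested at about 20 µM)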; actives 0.13% (n = 97,000); AID 693; in the data active = inhibition above about 34%, passing the limit was not always enough
CYP2C9 inhib: human CYP2C9 inhibition | P11712 | AID 777 | actives 20% (n = 96,000) | inhibition, % at 5 µM | CYP2C9 Supersomes, luciferin-H conversion, luminescence;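 active = blocking of liver enzyme CYP2C9 beyond about 50% at 5 µM, limit read from the data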
Large screens that a line does not name were inactive.

S=C(NCc1ccco1)N1CCN(Cc2ccc(Cl)cc2Cl)CC1	none
CCOC(=O)c1ccc(NC(=O)CC2C(=O)N(c3ccc(F)cc3)C(=O)N2CCC(C)C)cc1 (stereo not drawn)	CYP2C19 inhib 54
Cc1ccc(SC(C)C(=O)Nc2ccc(S(=O)(=O)N3CCOCC3)cc2)cc1 (stereo not drawn)	CYP2C9 inhib 60
Cn1nc(C(=O)NC2CCCCC2)c2ccccc2c1=O	none
CCn1c(N2CCN(C(=S)NC)CC2)nc2ccccc21	CYP2C19 inhib 66
CCn1c(CSc2nc3ccccc3s2)n[nH]c1=S	CYP2C19 inhib 73
CC(NC(=O)c1ccccc1NS(C)(=O)=O)c1ccccc1 (stereo not drawn)	CYP2C19 inhib 61.7, CYP2C9 inhib 73.1
CN(Cc1ccccc1)C(=O)Cn1c(=O)oc2cc(S(=O)(=O)N3CCCC3)ccc21	CYP2C9 inhib 65.0
CCC(=O)N1CCN(c2ccc(NC(=O)c3ccc(-c4ccccc4)cc3)cc2)CC1	none
CCn1c(C(=O)N2CCCC(C(=O)O)C2)cc2sccc21 (stereo not drawn)	none (no result: CYP2C19 act, CYP2C19 inhib, CYP2C9 act, CYP2C9 inhib)
Cc1ccc(-c2c3c(=O)n(C)c(=O)n(C)c3cn2Cc2cccnc2)cc1	none
CCC(=O)NC1=C(C#N)C2(CCCC2)Cc2ccccc21	none (no result: PLK1 inh, Plk1 PBD FP)
CCOC(=O)C1C(=O)N(C(=O)c2ccc(OC)cc2)CC1c1ccccc1 (stereo not drawn)	none
Cc1ccccc1NC(=O)Nc1ccccc1C(=O)NCc1ccccc1	CYP2C9 inhib 58.7
O=Cc1c(Sc2ccccc2)nc2ccccn2c1=O	CYP2C19 inhib 72.1
Cc1ccc(N(CC(=O)Nc2ccc(F)c(Cl)c2)S(=O)(=O)c2c(C)noc2C)cc1	none
O=C(Cc1ccccc1)NCc1nc2ccccc2[nH]1	none (no result: CYP2C19 act, CYP2C19 inhib, CYP2C9 act, CYP2C9 inhib)
Cn1cccc1C1Nc2ccccc2NC2=C1C(=O)CC(C)(C)C2 (stereo not drawn)	none
CC(=O)Nc1cccc(Oc2cc(C#N)c(C#N)cc2N2CCCCCC2)c1	CYP2C19 inhib 95.8, CYP2C9 inhib 100.0
COc1ccc(CCNC(=O)c2ccc(NS(=O)(=O)c3c(C)noc3C)cc2)cc1OC	CYP2C9 inhib 63.7
Cc1cc(C)c(C)c(OCC(=O)N2CCOCC2)c1	CYP2C19 inhib 67
COc1ccc(S(=O)(=O)n2nc(OC(=O)c3c(-c4ccccc4Cl)noc3C)cc2N)cc1	CYP2C9 inhib 94.2
C=CCn1c(SCC(=O)Nc2ccc(N(C)C)cc2)nnc1-c1cccc(C)c1	none
CC(C)(C)NC(=O)NC(=O)COc1ccccc1C#N	CYP2C19 inhib 50.7
Nc1nc(SCC(=O)Nc2ccccc2)[nH]c(=O)c1-c1ccccc1	none
CC(=O)N1CCc2cc(S(=O)(=O)NC(C(=O)Nc3ccc4c(c3)OCCO4)C(C)C)ccc21 (stereo not drawn)	CYP2C9 inhib 52 (no result: PLK1 inh, Plk1 PBD FP)
N#CC1=C2SCC(O)(c3ccccc3)N2C(=O)CC1c1ccccc1F (stereo not drawn)	CYP2C19 inhib 100.3, CYP2C9 inhib 98.6
CC(=O)C1=C(C)NC(SCC(N)=O)=C(C#N)C1c1sccc1C (stereo not drawn)	none
CCOC(=O)c1cc(CC)sc1NC(=O)C(c1ccccc1)c1ccccc1	none
C=CCn1c(N)c(C(=O)Nc2cccc(C)c2)c2nc3ccccc3nc21	none
Cc1sc2ncn(CC(=O)OC(C)C(=O)NC(C)(C)C)c(=O)c2c1C (stereo not drawn)	CYP2C19 inhib 67
COc1ccc(CCNc2ccncn2)cc1OC	CYP2C19 inhib 94.2, CYP2C9 inhib 66.7
COC(=O)c1ccc(Nc2cc(C)nc(-c3ccccc3O)n2)cc1	CYP2C9 inhib 59 (no result: PLK1 inh, Plk1 PBD FP)
Nc1nc2nonc2nc1N1CCCCC1	none
COc1cc(/C=C(/C#N)c2ccc(F)cc2)ccc1OCc1ccc(C(=O)O)o1	none
CC(=O)Nc1ccc(S(=O)(=O)Nc2nc(CN3CCOCC3)nc3sc4c(c23)CCCC4)cc1	CYP2C9 inhib 53
Nc1nc(CN2CCCCCC2)nc(Nc2ccccc2)n1	none
CCOC(=O)Cc1csc(NC(=O)CSc2ncnc3c2cnn3-c2ccccc2Cl)n1	CYP2C19 inhib 70, CYP2C9 inhib 90
Cc1csc(=NC(=O)c2ccccc2)n1Cc1ccco1	CYP2C19 inhib 72
N/C(=N\OC(=O)CC1CCCCC1)c1ccccn1	none
CC1CCN(C(=O)CCCNC(=O)Cn2cnc3sc4c(c3c2=O)CCCC4)CC1	none
CCCCCOc1ccccc1C(=O)NCCC(=O)O	none
Cc1ccccc1NC(=O)CSc1nnc(Cc2cccn2C)n1-c1ccc(F)cc1	none
COc1ccc(Cn2c(=O)[nH]c3cc(C(=O)N4CCN(Cc5ccccc5)CC4)ccc3c2=O)cc1	CYP2C19 inhib 63.7, CYP2C9 inhib 75.4
COc1cccc(C(C(=O)NC2CCCCC2)N(C(=O)Cc2cccs2)c2ccc(-n3cnnn3)c(OC)c2)c1 (stereo not drawn)	CYP2C19 inhib 65
C=CCn1c(=O)c2ccccc2n2c(SCC(=O)NCCc3ccccc3)nnc12	CYP2C19 inhib 51 (no result: PLK1 inh, Plk1 PBD FP)
COc1ccc2[nH]c(=O)c(CN(Cc3nnnn3Cc3ccco3)C3CCCCC3)cc2c1	CYP2C19 inhib 89, CYP2C9 inhib 75
CCOC(=O)C1CCCN(c2c(N3CCN(c4ccccn4)CC3)c(=O)c2=O)C1 (stereo not drawn)	none (no result: PLK1 inh, Plk1 PBD FP)
Cn1c(SCC(=O)Nc2nccs2)nnc1-c1ccco1	none (no result: CYP2C19 act, CYP2C19 inhib, CYP2C9 act, CYP2C9 inhib)
CNC(=S)N1N=C(c2ccc(Br)cc2)CC1c1ccc(Br)cc1 (stereo not drawn)	CYP2C19 inhib 98, CYP2C9 inhib 95
Cc1ccc(N2C(=O)CSC23C(=O)Nc2ccccc23)cc1 (stereo not drawn)	CYP2C19 inhib 79
CS(=O)(=O)N(CC(=O)Nc1ccc2c(c1)OCO2)c1ccc(Cl)cc1	CYP2C19 inhib 88.4, CYP2C9 inhib 89.9
CCCNC(=O)CN(c1ccc(F)c(Cl)c1)S(C)(=O)=O	none
Cc1cccc(NS(=O)(=O)c2ccc(Br)s2)n1	CYP2C19 inhib 68
NC(=O)C1(N2CCCCC2)CCN(C(=O)CSc2nc(C(F)(F)F)cc(=O)[nH]2)CC1	none
CCOCCc1nnc(NC(=O)CSc2ccccc2)s1	none
CC1Cc2ccccc2N1C(=O)CCNS(=O)(=O)c1cccc2nsnc12 (stereo not drawn)	CYP2C19 inhib 88
